Source: PubChem BioAssay AID2599 (Sanford-Burnham Center for Chemical Genomics, 2010)
About 5,800 (1.8%) of roughly 330,000 compounds were called active.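 How the source made its calls: active means inhibition above about 50% at the single tested dose (limit read from the data); inactive means the rest.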 The entries come from a sample that favours actives as a whole.

The molecules below were run against Sentrin-specific protease 6 (Homo sapiens) (UniProt Q9GZR1) (assay: SENP6 protease inhibitors, primary screen, biochemical, luminescence, uHTS (AID 2599;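 further: plate controls were DMSO wells with enzyme for no effect and DMSO wells lacking enzyme for full effect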)). Settings: Recombinant SENP6 catalytic domain, aminoluciferin luminescence; at 10 µM; stronger effect = higher value.
Sequence of Sentrin-specific protease 6 (Homo sapiens) (Q9GZR1 628-1112 limits assumed): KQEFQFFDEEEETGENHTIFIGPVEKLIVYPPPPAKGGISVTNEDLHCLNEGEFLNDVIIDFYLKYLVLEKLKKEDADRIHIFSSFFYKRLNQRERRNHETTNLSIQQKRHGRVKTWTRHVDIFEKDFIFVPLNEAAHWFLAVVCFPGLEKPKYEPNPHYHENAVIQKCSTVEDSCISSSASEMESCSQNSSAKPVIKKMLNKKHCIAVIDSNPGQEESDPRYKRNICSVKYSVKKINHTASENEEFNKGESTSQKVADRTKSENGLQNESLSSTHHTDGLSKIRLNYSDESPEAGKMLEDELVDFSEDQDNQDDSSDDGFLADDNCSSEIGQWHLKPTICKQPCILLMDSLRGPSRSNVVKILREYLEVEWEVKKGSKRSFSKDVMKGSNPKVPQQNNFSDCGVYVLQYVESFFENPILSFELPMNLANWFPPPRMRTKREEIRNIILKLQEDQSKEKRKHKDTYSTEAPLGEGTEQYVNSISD
In the case of `O=C(NCCCn1ccnc1)c1cc(-c2ccccc2)on1`, the inhibition is reported as 13.4% (inactive).
For `c1ccc2sc(NN=C3CCCC3)nc2c1`, the inhibition was 84.1% (active).
For `CCOC(=O)C1C(=O)NCC1c1ccccc1` (stereo not given), the inhibition was -10.2% (inactive).
With `CC1CN(S(=O)(=O)c2cccc(C(F)(F)F)c2)CN1C(=O)N1CCOCC1` (stereo not given) the inhibition was -20.3% (inactive).
`CC(OC(=O)c1ccc2ccccc2n1)C(=O)c1ccccc1` (stereo not given) was tested, and the inhibition was 65.8% (active).
With `Nc1ccccc1/C=N\N=C/c1ccccc1N` the inhibition was 60.6% (active).
For `COc1ccc(NC(=O)C2C3C=CC(C3)C2C(=O)NCc2ccccn2)c(OC)c1` (stereo not given), the inhibition was 10.4% (inactive).
With `CN(CCO)c1ccc(/C=N/Nc2nncc3ccccc23)cc1` the inhibition was 96.7% (active).
For `COc1ccc2occ(C(=O)c3ccc(N=C(C)N(C)C)cc3)c2c1`, the inhibition was 62.1% (active).
In the case of `Cc1nc2ccccc2c(=O)n1-c1ccc(F)c(NC(=O)c2cccs2)c1`, the inhibition is reported as 1.23% (inactive).
`O=C(Nc1sc2c(c1C(=O)O)CCC2)c1ccccc1F` was tested, and the inhibition was 94% (active).
For `Cc1ccc(NC(=O)CSc2nc(=O)n(CCN(C)C)c3c2CCCC3)c(C)c1`, the inhibition was -3.87% (inactive).
`Cc1ccc(S(=O)(=O)/N=C(\CN2CCOCC2)N2CCOCC2)cc1` was tested, and the inhibition was 12.4% (inactive).
With `COCCCNC(=O)Cn1c(=O)n(Cc2ccccc2Cl)c(=O)c2cc(OC)c(OC)cc21` the inhibition was -8.65% (inactive).
With `CC(C)n1cnc2c(NCc3ccccc3)cc(N[C@@H](CO)Cc3ccccc3)cc21` the inhibition was 75.8% (active).
For `O=C(Nc1ccccc1)c1ccc2c(c1)OCO2`, the inhibition was 85.1% (active).
In the case of `Cn1c(NC(=O)c2ccccc2)nc2ccccc21`, the inhibition is reported as 75.7% (active).
For `COc1ccc(C(=O)Nc2cc(C)c(NC(=O)c3ccccc3OC)cn2)cc1`, the inhibition was 37.3% (inactive).
With `O=C(NC1CCCCC1)c1cc(C2CC2)on1` the inhibition was -14.8% (inactive).
In the case of `COC(=O)C1=C(C(=O)OC)[C@@H]2N(C)c3ccccc3[C@@]23C[C@@H](C(=O)OC)N(C(C)=O)C3=N1`, the inhibition is reported as 3.79% (inactive).
`CCOc1cc2[nH]c(=S)n(CCCN3CCCC3=O)c(=O)c2cc1OCC` was tested, and the inhibition was -8.53% (inactive).
With `CC(=O)Nc1ccc(/C=C/C(=O)c2ccccc2)cc1` the inhibition was -17% (inactive).
`Nc1ccc(-c2nnc(-c3ccc(-c4ccccc4)cc3)o2)cc1` was tested, and the inhibition was 53.4% (active).
For `COc1ccc(-c2noc(CNC(=O)C(C)Oc3ccccc3)n2)cc1` (stereo not given), the inhibition was -14.5% (inactive).
With `Cc1c(C(=O)Nc2ccccc2)sc2nc3n(c(=O)c12)CCCCC3` the inhibition was -15.7% (inactive).
For `CCCc1ccc(OCc2ccc(C(=O)N/N=C/c3cccc([N+](=O)[O-])c3)o2)c(OC)c1`, the inhibition was -3.27% (inactive).
With `CCNc1nc(SCCOc2ccccc2)nc(N(C)C)n1` the inhibition was -7.75% (inactive).
With `Fc1ccc(COc2ccc(-c3nnco3)cc2)cc1` the inhibition was 61.6% (active).
For `O=C(NNS(=O)(=O)c1ccccc1C(F)(F)F)c1cc2ncc(C(F)(F)F)cc2s1`, the inhibition was 4.2% (inactive).
For `COc1cc(OC)cc(C(=O)OCC(=O)Nc2ccc(F)cc2F)c1`, the inhibition was 3.41% (inactive).
For `CC1(C)CC(=O)c2c(n(S(=O)(=O)c3ccccc3)c3ccc(NS(=O)(=O)c4ccccc4)cc23)C1`, the inhibition was 6.92% (inactive).
`O=C(Nc1ccncc1)c1ccccc1[N+](=O)[O-]` was tested, and the inhibition was -15.3% (inactive).
For `COc1ccc(N2C(=O)C(O)C2c2ccc(C)cc2)cc1` (stereo not given), the inhibition was -8.14% (inactive).
For `CCCc1nc2ccccc2c(=O)n1/N=C/c1ccc(O)c(O)c1`, the inhibition was -27.3% (inactive).
In the case of `COc1ccc(C(=O)NC(=S)Nc2ccc(Cl)cn2)cc1OC`, the inhibition is reported as -0.015% (inactive).
`CCOC(=O)Cc1csc(SCC(=O)NC(C)C23CC4CC(CC(C4)C2)C3)n1` (stereo not given) was tested, and the inhibition was -13.9% (inactive).
With `CN(c1ccc2nc3ccccc3c(=O)n2n1)C1CCCCC1` the inhibition was 93.7% (active).
`c1ccc(-n2nnnc2NC2CCCCCC2)cc1` was tested, and the inhibition was -14.3% (inactive).
In the case of `Cc1nnc(SCC(=O)Nc2ccc(S(=O)(=O)Nc3ccc(Cl)nn3)cc2)s1`, the inhibition is reported as -2.31% (inactive).
In the case of `COc1ccc(-n2nnnc2CNC(=O)c2ccc3ccccc3c2)cc1`, the inhibition is reported as -6.42% (inactive).
In the case of `O=C(COc1ccc(NC(=O)c2ccccc2[N+](=O)[O-])cc1)c1ccc(F)cc1`, the inhibition is reported as -17.5% (inactive).
In the case of `Cc1cc(N=Nc2ccc3ccccc3c2)ccc1O`, the inhibition is reported as 98% (active).
For `O=C(CN(c1ccc2c(c1)OCCO2)S(=O)(=O)c1ccccc1)Nc1ccc2c(c1)OCO2`, the inhibition was 12.2% (inactive).
With `CCN(CC)c1ccc(C(=O)N/N=C/c2ccc(N3CCOCC3)cc2)cc1` the inhibition was -7.9% (inactive).
For `Cc1ccnc(Nc2nc3ccccc3s2)n1`, the inhibition was 78.6% (active).
`OC(c1nnc(-c2ccccc2)o1)c1cccs1` (stereo not given) was tested, and the inhibition was -10.9% (inactive).
In the case of `CCC(NC(=O)c1cc(COc2ccc(F)c(F)c2)on1)c1ccncc1` (stereo not given), the inhibition is reported as 12.2% (inactive).
`CC1(C)CC(=O)C2=C(C1)NCN(CCCN1CCOCC1)C2` was tested, and the inhibition was 1.73% (inactive).
For `Cc1cccc(NC(=O)C2CCCN(C(=O)NCc3ccccc3)C2)c1C` (stereo not given), the inhibition was 8.32% (inactive).
In the case of `CC1CCN(C(=O)c2ccc(CSc3ccc(Cl)cc3)cc2)CC1`, the inhibition is reported as 15.6% (inactive).
With `COc1ccc(OC)c(C(=O)c2coc3ccc(OC)cc23)c1` the inhibition was -18.1% (inactive).
`CCN1CCN(c2nc(Nc3cccc(F)c3)nc(N)c2[N+](=O)[O-])CC1` was tested, and the inhibition was -5.24% (inactive).
In the case of `O=C(Cn1c(=S)nc2ccccn21)N1CCc2ccccc2C1`, the inhibition is reported as -12.6% (inactive).
`CC[C@]1(c2ccccc2OC)C(=O)N(C(=O)OC)N1C(=O)OC` was tested, and the inhibition was 0.734% (inactive).
In the case of `COc1ccc(C(C)NC(=S)NC2CCCCC2)cc1OC` (stereo not given), the inhibition is reported as -13.2% (inactive).
`Cc1ccccc1C(=O)NC(=S)Nc1ccc(N2CCN(C(=O)c3ccccc3)CC2)cc1` was tested, and the inhibition was 2.96% (inactive).
`OCCC#Cc1ccc(CN2CCN(Cc3ccsc3)C(CCO)C2)cc1` (stereo not given) was tested, and the inhibition was -21.1% (inactive).
In the case of `CSc1ccccc1-c1nnc(-c2ccc(Cl)cc2)o1`, the inhibition is reported as 26.3% (inactive).
In the case of `N=c1c2c3c(sc2ncn1CCCN1CCOCC1)CCCCC3`, the inhibition is reported as 3.22% (inactive).
For `COc1ccc(-c2cn3ccc(C)cc3n2)cc1`, the inhibition was -9.63% (inactive).
With `CCOC(=O)c1cnc2[nH]c3ccccc3n2c1=O` the inhibition was 83% (active).
For `COc1ccc(/C=C2/SC(=O)N(CCCCCC(=O)Nc3ccccc3C(=O)O)C2=S)cc1`, the inhibition was 63.7% (active).
With `COc1cccc(NC(=O)CN(C)CC(=O)Nc2ccc3c(c2)CCC3)c1` the inhibition was -11.1% (inactive).
`COc1cc(/C=C(\C#N)c2nc3c(s2)CC(C)CC3)ccc1O` (stereo not given) was tested, and the inhibition was 8.39% (inactive).
With `Cc1cnc(CN(C)C(=O)C2CCC(=O)N(CCc3cccc(F)c3)C2)[nH]1` (stereo not given) the inhibition was 13.7% (inactive).
For `CCOc1ccc2[nH]c(=O)c(C(c3nnnn3CCOC)N3CCOCC3)cc2c1` (stereo not given), the inhibition was 7.39% (inactive).
In the case of `N#CC1=C(N)C(C#N)(C#N)[C@H](c2ccsc2)[C@H]2COCC=C12`, the inhibition is reported as -0.527% (inactive).
In the case of `FC(F)(F)c1ccc(-n2cn[nH]c2=S)cc1`, the inhibition is reported as -14.6% (inactive).
With `Cc1c(NC(=O)C(C)OC(=O)c2ccccc2O)c(=O)n(-c2ccccc2)n1C` (stereo not given) the inhibition was -6.6% (inactive).
For `CC(=O)Nc1cccc(-c2nc3ccccc3s2)c1C`, the inhibition was -16.1% (inactive).
In the case of `Nc1ccc(-c2nnc(-c3ccccc3)o2)cc1`, the inhibition is reported as 61.5% (active).
In the case of `CC(=O)N1C(C)c2ccccc2C(C)(C)CC12CCCCC2` (stereo not given), the inhibition is reported as 5.42% (inactive).
With `O=C(CCCN1C(=O)c2ccccc2C1=O)Oc1ccc(Cl)cc1` the inhibition was 1.14% (inactive).
In the case of `Cc1c(Cl)c([N+](=O)[O-])nn1CC(=O)NCC1CCCO1` (stereo not given), the inhibition is reported as -2.16% (inactive).
In the case of `CCOc1ccc(NC(=S)N2CCC(NC(=O)c3ccccc3)CC2)cc1`, the inhibition is reported as -17.6% (inactive).
With `COc1ccccc1NC(=O)CCSc1nnc(-c2ccc(O)cc2)o1` the inhibition was -8.69% (inactive).
`CS(=O)(=O)Nc1ccccc1N=C(c1ccccc1)c1ccccc1` was tested, and the inhibition was -6.12% (inactive).
For `CCc1nc2sc3c(Cl)ncnc3c2c2c1CCCC2`, the inhibition was -2.17% (inactive).
In the case of `COc1ccc(N(CC(=O)NCc2ccc(F)cc2)C(=O)CCC(=O)Nc2nccs2)cc1`, the inhibition is reported as -20.2% (inactive).
`CC(C)Oc1ccc(CN2CCC(n3nccc3NC(=O)c3cccnc3)CC2)cc1` was tested, and the inhibition was 0.591% (inactive).
With `CCn1c(SCC(=O)Nc2ccc(Br)cc2)nc2sc3c(c2c1=O)CCN(C)C3` the inhibition was 12.7% (inactive).
For `Cc1cc(=O)[nH]c(N/N=C/c2ccc3c(c2)OCCO3)n1`, the inhibition was -9.26% (inactive).
In the case of `CC(C)C(=O)Nc1nnc(Sc2ccc(N(C)C)cc2)s1`, the inhibition is reported as -0.866% (inactive).
`COc1ccc(CNC(=O)Cc2ccc(-c3ccccc3)cc2)cc1OC` was tested, and the inhibition was -23.6% (inactive).
In the case of `COc1cc(NC(=S)N2CCCC(C)C2)c(OC)cc1Cl` (stereo not given), the inhibition is reported as 1.77% (inactive).
With `COc1ccccc1/C=N/Nc1nc(C)c(C(C)=O)s1` the inhibition was -28% (inactive).
In the case of `Cc1ccn2cc(-c3nonc3C)cc2c1`, the inhibition is reported as 53.2% (active).
For `N=c1oc2ccccc2cc1C(=O)N/N=C/c1ccccc1`, the inhibition was 89.2% (active).
In the case of `CCc1c(C)nc2c(-c3ccccc3)c(C)nn2c1Nc1ccc(NC(C)=O)cc1`, the inhibition is reported as -6.24% (inactive).
In the case of `COc1ccc2oc(C(=O)NCC(Cc3ccccc3)N(C)C)c(C)c2c1` (stereo not given), the inhibition is reported as -20.2% (inactive).
In the case of `COc1cc2ccccc2cc1C(=O)N1CCOCC1`, the inhibition is reported as 5.76% (inactive).
For `O=C(CN1C(=O)CC(c2ccccc2)=Nc2ccccc21)NC1CCCCC1`, the inhibition was -12% (inactive).
`C=CCNC(=S)NNc1ncnc2sc3c(c12)CC(C)(C)OC3` was tested, and the inhibition was -6.15% (inactive).
In the case of `Cc1ccc(OCc2nc3ccccc3n2C)cc1`, the inhibition is reported as 65.3% (active).
In the case of `CCCCCCc1cc2cc(-c3nnc(-c4ccccc4)o3)c(=O)oc2cc1O`, the inhibition is reported as -12.7% (inactive).
